In assay [1] the target is Tyrosine-protein kinase SYK (Homo sapiens) (UniProt P43405). The conditions noted are these: at 10 µM.
Assay [2] has as its target T1, Mitogen-activated protein kinase kinase kinase 7 (Homo sapiens) (UniProt O43318).
T1 sequence (whole entry): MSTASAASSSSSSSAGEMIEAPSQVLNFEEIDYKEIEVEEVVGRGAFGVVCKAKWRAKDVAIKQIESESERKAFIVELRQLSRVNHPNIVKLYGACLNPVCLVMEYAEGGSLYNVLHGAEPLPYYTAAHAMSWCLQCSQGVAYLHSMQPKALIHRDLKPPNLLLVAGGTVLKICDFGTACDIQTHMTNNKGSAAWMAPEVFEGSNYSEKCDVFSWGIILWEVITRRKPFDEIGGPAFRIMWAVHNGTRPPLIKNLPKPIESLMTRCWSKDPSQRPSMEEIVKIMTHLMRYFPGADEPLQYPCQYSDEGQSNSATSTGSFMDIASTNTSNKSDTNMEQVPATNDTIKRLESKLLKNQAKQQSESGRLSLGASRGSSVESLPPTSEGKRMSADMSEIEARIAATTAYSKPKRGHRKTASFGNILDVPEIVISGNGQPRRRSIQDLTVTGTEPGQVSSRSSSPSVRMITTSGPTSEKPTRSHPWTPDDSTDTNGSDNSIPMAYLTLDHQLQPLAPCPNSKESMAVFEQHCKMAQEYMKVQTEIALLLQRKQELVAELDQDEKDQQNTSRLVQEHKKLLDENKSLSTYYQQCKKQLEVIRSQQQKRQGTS
The following applies: at 1 µM.

Assay [3] has as its target T1, Mitogen-activated protein kinase kinase kinase 7 (Homo sapiens). The following applies: at 10 µM.
Assay [4] addresses T2, Serine/threonine-protein kinase TAO1 (Homo sapiens) (UniProt Q7L7X3).
T2 sequence (whole entry): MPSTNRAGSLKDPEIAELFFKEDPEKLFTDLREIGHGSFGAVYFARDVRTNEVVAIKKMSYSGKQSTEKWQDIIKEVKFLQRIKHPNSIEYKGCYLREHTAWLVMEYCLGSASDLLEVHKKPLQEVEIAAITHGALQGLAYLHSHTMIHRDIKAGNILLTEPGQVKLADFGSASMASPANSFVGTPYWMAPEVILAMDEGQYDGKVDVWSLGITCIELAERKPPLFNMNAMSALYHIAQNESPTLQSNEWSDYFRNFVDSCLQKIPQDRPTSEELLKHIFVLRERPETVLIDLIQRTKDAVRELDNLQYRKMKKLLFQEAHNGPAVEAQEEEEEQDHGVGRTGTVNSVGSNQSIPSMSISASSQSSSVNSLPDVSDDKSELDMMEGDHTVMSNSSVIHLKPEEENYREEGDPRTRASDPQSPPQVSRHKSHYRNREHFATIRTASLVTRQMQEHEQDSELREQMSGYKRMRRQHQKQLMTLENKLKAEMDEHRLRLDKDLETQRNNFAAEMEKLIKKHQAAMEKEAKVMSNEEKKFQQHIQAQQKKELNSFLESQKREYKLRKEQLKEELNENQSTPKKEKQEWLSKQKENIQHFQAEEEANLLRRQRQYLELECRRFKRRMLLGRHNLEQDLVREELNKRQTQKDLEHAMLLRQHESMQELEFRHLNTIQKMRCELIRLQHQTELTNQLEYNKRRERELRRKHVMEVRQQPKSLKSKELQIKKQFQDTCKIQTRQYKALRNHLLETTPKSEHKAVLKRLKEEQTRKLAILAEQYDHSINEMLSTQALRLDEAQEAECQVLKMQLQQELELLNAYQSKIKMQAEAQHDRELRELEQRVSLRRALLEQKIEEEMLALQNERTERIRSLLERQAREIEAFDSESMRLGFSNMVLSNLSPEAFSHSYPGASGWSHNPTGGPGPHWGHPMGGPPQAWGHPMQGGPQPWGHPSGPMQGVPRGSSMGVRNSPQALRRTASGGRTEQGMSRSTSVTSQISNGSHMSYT
The following applies: at 1 µM.

The target in assay [5] is T2, Serine/threonine-protein kinase TAO1 (Homo sapiens). The following applies: at 10 µM.
Assay [6] has as its target T3, Serine/threonine-protein kinase TAO2 (Homo sapiens) (UniProt Q9UL54).
T3 sequence (whole entry): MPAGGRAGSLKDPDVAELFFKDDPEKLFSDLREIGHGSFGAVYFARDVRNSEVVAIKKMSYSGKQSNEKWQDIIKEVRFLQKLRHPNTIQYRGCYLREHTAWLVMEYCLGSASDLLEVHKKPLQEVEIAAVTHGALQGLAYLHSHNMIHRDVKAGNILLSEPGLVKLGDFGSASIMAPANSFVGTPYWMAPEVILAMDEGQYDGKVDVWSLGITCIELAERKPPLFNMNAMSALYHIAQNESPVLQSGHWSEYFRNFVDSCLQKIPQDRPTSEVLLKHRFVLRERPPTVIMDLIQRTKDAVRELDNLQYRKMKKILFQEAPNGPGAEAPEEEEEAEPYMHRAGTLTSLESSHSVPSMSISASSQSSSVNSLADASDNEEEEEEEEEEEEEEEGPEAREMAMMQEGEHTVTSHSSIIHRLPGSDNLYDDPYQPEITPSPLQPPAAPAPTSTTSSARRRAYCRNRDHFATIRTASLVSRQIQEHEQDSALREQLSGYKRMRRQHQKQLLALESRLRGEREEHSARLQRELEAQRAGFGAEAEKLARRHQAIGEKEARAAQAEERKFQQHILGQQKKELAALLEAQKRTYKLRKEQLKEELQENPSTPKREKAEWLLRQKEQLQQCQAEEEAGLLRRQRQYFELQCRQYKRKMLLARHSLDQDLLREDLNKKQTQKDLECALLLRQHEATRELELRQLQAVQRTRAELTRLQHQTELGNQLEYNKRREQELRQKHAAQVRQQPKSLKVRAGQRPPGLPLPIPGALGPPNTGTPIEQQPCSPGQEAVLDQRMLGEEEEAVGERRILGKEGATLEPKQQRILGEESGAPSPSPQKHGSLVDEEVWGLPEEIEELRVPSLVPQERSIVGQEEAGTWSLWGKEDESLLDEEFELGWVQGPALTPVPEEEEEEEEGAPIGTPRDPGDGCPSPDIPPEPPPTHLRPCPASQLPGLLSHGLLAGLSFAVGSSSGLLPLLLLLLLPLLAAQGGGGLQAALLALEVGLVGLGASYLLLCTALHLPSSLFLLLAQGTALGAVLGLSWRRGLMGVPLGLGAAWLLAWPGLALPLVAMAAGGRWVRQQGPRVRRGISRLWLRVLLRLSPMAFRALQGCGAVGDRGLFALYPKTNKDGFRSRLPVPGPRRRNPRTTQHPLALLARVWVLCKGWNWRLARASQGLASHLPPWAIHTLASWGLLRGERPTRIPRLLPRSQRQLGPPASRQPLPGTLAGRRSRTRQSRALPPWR
The following applies: at 1 µM.

Assay [7] has as its target T3, Serine/threonine-protein kinase TAO2 (Homo sapiens). The following applies: at 10 µM.
Assay [8] concerns the target T4, Serine/threonine-protein kinase TAO3 (Homo sapiens) (UniProt Q9H2K8).
T4 sequence (whole entry): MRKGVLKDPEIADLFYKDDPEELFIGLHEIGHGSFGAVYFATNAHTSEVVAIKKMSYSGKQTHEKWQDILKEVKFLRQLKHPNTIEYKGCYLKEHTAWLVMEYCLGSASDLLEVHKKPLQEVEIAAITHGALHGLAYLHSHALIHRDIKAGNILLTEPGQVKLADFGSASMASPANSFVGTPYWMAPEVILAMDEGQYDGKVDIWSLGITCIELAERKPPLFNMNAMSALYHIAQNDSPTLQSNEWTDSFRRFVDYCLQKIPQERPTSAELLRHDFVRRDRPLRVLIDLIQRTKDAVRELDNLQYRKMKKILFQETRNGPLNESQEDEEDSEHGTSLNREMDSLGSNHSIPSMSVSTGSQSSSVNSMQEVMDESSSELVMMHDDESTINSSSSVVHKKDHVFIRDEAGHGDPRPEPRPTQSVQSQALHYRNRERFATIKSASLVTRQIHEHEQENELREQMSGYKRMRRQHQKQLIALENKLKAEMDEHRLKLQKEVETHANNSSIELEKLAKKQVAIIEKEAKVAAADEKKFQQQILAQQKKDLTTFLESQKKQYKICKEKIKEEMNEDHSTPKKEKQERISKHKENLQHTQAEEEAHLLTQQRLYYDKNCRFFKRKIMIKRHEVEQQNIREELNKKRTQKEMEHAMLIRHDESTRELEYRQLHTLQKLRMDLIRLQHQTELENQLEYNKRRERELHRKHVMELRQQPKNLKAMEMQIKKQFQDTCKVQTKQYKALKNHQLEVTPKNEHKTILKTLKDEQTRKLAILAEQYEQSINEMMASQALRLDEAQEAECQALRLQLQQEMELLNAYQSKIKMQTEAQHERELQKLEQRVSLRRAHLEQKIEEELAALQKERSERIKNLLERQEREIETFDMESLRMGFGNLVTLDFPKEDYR
The following applies: at 1 µM.

Assay [9] concerns the target T4, Serine/threonine-protein kinase TAO3 (Homo sapiens). The conditions noted are these: at 10 µM.
For assay [10], the target named is T5, Serine/threonine-protein kinase TBK1 (Homo sapiens) (UniProt Q9UHD2).
T5 sequence (whole entry): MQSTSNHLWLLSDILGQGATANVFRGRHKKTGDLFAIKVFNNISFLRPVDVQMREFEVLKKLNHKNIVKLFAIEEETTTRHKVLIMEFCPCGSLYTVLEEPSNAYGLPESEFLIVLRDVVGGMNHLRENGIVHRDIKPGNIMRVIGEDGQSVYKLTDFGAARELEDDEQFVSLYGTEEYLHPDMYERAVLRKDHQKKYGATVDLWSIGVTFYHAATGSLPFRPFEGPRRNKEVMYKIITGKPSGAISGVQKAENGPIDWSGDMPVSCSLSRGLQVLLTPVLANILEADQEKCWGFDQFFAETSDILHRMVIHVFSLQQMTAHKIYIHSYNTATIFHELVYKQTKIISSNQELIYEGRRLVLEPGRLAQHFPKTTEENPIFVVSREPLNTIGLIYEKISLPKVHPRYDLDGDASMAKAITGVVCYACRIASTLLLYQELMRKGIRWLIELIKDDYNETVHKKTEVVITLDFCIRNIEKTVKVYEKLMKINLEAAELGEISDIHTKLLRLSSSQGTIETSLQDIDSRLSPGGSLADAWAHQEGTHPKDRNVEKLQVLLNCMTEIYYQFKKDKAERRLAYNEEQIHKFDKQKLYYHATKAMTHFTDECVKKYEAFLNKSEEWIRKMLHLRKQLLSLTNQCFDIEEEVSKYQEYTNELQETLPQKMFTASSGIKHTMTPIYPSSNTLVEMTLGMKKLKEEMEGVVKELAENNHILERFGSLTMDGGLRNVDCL
The following applies: at 1 µM.

Drawing on ChEMBL document CHEMBL2218924, “A broad activity screen in support of a chemogenomic map for kinase signalling research and drug discovery” (Biochem J, 2013), this text covers residual activity for one compound.

The structures appear in SMILES notation.

On to `CC#CC(=O)Nc1cc2c(Nc3ccc(F)c(Cl)c3)ncnc2cn1`, for which the residual activity in [1] worked out at 87%; in assay [2], 91%; in [3], 96%; in assay [4] it was 104%; in [5] it was 89%; in assay [6] it was 97%. Further, the residual activity in [7] was found to be 80%; in assay [8], 96%; in assay [9], 95%; in assay [10] it was 78%.
